Results: PubChem BioAssay AID1159580 (chemical genetic matrix, 2015)
The campaign covered roughly 5,500 compounds. About 2,000 (36%) were called active. Another 18% or so got no clear call; they are omitted. No stated cut-off is given here; in the data, active means normalized growth mostly below about 0.91 (no sharp cut-off); inconclusive means no clear call, values can overlap the other calls; inactive means mostly above about 0.92. Some of the results follow.

Experiment: chemical genetic growth profiling, strain panel (AID 1159580);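 further: tested at 20 µM; growth read once vehicle control cultures reached saturation at 30 °C; 1 = growth at the plate median or of vehicle wells; lower values mean less growth of the strain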
Conditions: S. cerevisiae deletion strains, growth OD
[1] = locus YAR019C, strain CDC15, active compounds read low
[2] = locus YBL105C, strain PKC1, active compounds read low
[3] = locus YBR135W, strain CKS1, active compounds read low
[4] = locus YBR136W, strain MEC1, active compounds read low
[5] = locus YBR160W, strain CDC28, active compounds read low
[6] = locus YDL017W, strain CDC7, active compounds read low
[7] = locus YDL028C, strain MPS1, active compounds read low
[8] = locus YDL101C, strain DUN1, active compounds read low
[9] = locus YDL108W, strain KIN28, active compounds read low
[10] = locus YDL132W, strain cdc53, active compounds read low
[11] = locus YDL214C, strain PRR2, active compounds read low
[12] = locus YDR052C, strain DBF4, active compounds read low
[13] = locus YDR054C, strain cdc34, active compounds read low
[14] = locus YDR226W, strain ADK1, active compounds read low
[15] = locus YDR477W, strain SNF1, active compounds read low
[16] = locus YER123W, strain YCK3, active compounds read low
[17] = locus YER133W, strain GLC7, active compounds read low
[18] = locus YFL009W, strain cdc4, active compounds read low
[19] = locus YFL029C, strain CAK1, active compounds read low
[20] = locus YFR003C, strain YPI1, active compounds read low
[21] = locus YFR019W, strain FAB1, active compounds read low
[22] = locus YFR028C, strain CDC14, active compounds read low
[23] = locus YGR040W, strain KSS1, active compounds read low
[24] = locus YGR052W, strain FMP48, active compounds read low
[25] = locus YGR092W, strain DBF2, active compounds read low
[26] = locus YHR030C, strain SLT2, active compounds read low
[27] = locus YHR079C, strain IRE1, active compounds read low
[28] = locus YHR082C, strain KSP1, active compounds read low
[29] = locus YHR205W, strain SCH9, active compounds read low
[30] = locus YIL147C, strain SLN1, active compounds read low
[31] = locus YJL095W, strain BCK1, active compounds read low
[32] = locus YJL128C, strain PBS2, active compounds read low
[33] = locus YJL157C, strain FAR1, active compounds read low
[34] = locus YJR016C, strain ILV3, active compounds read low
[35] = locus YJR066W, strain TOR1 (second series), active compounds read low
[36] = locus YJR066W, strain TOR1, active compounds read low
[37] = locus YKL048C, strain ELM1, active compounds read low
[38] = locus YKL067W, strain YNK1, active compounds read low
[39] = locus YKL101W, strain HSL1, active compounds read low
[40] = locus YKL193C, strain SDS22, active compounds read low
[41] = locus YKL203C, strain TOR2, active compounds read low
[42] = locus YLR113W, strain HOG1, active compounds read low
[43] = locus YLR133W, strain CKI1, active compounds read low
[44] = locus YLR403W, strain SFP1, active compounds read low
[45] = locus YML070W, strain DAK1, active compounds read low
[46] = locus YMR001C, strain CDC5, active compounds read low
[47] = locus YMR205C, strain PFK2 (second series), active compounds read low
[48] = locus YMR277W, strain FCP1, active compounds read low
[49] = locus YNL006W, strain LST8, active compounds read low
[50] = locus YNL020C, strain ARK1, active compounds read low
[51] = locus YNL161W, strain CBK1, active compounds read low
[52] = locus YNL183C, strain NPR1, active compounds read low
[53] = locus YNL207W, strain RIO2, active compounds read low
[54] = locus YNL222W, strain SSU72, active compounds read low
[55] = locus YNL307C, strain MCK1 (second series), active compounds read low
[56] = locus YOL078W, strain AVO1, active compounds read low
[57] = locus YOL136C, strain PFK27, active compounds read low
[58] = locus YOR061W, strain CKA2, active compounds read low
[59] = locus YOR119C, strain RIO1, active compounds read low
[60] = locus YOR231W, strain MKK1, active compounds read low
[61] = locus YOR329C, strain SCD5, active compounds read low
[62] = locus YPL031C, strain PHO85, active compounds read low
[63] = locus YPL153C, strain RAD53, active compounds read low
[64] = locus YPL204W, strain HRR25, active compounds read low
[65] = locus YPL209C, strain IPL1, active compounds read low
[66] = locus YPL256C, strain CLN2, active compounds read low
[67] = locus YPR025C, strain CCL1, active compounds read low
[68] = locus YPR106W, strain ISR1, active compounds read low
[69] = locus YPR111W, strain DBF20, active compounds read low
[70] = strain NNK1, active compounds read low
[71] = strain TSCII, active compounds read low

Measured: normalized growth

CSc1sc(C(=O)Sc2ccccc2)cc1S(=O)(=O)C(C)C
active: [42] 0.688
inactive: [1] 0.994 | [2] 0.997 | [3] 0.995 | [4] 0.991 | [5] 1 | [6] 0.995 | [7] 0.996 | [8] 1 | [9] 0.999 | [10] 0.983 | [11] 0.962 | [12] 0.993 | [13] 0.976 | [14] 1 | [15] 0.966 | [16] 0.902 | [17] 0.958 | [18] 0.979 | [19] 0.983 | [20] 0.994 | [21] 0.987 | [22] 0.992 | [23] 0.956 | [24] 0.927 | [25] 0.95 | [26] 0.997 | [27] 1 | [28] 0.988 | [29] 0.911 | [30] 0.99 | [31] 0.937 | [32] 0.937 | [33] 0.941 | [34] 0.988 | [35] 0.971 | [36] 1 | [37] 0.953 | [38] 0.961 | [39] 0.94 | [40] 0.992 | [41] 1.02 | [43] 0.955 | [44] 0.945 | [45] 0.93 | [46] 0.985 | [47] 0.966 | [48] 0.979 | [49] 0.997 | [50] 0.961 | [51] 0.993 | [52] 0.941 | [53] 0.974 | [54] 0.997 | [55] 0.946 | [56] 0.975 | [57] 0.929 | [58] 0.95 | [59] 1 | [60] 0.921 | [61] 0.994 | [62] 0.972 | [63] 0.988 | [64] 0.948 | [65] 0.994 | [66] 0.969 | [67] 0.996 | [68] 0.997 | [69] 0.979 | [70] 0.977 | [71] 0.98

Cc1c(C)c(C)c(C(=O)c2ccc(N=Cc3cc(Cl)cc(Cl)c3O)cc2)c(C)c1C
active: [11] 0.681 | [12] 0.904 | [15] 0.573 | [16] 0.464 | [17] 0.527 | [21] 0.625 | [23] 0.63 | [25] 0.239 | [26] 0.262 | [27] 0.338 | [29] 0.509 | [31] 0.233 | [33] 0.503 | [35] 0.6 | [36] 0.458 | [37] 0.55 | [38] 0.663 | [41] 0.662 | [42] 0.585 | [43] 0.523 | [44] 0.459 | [45] 0.502 | [47] 0.645 | [50] 0.469 | [55] 0.503 | [57] 0.382 | [58] 0.493 | [59] 0.663 | [60] 0.446 | [62] 0.583 | [63] 0.504 | [64] 0.483 | [66] 0.403
inactive: [1] 0.929 | [2] 0.934 | [3] 0.94 | [4] 0.925 | [5] 0.944 | [6] 0.926 | [7] 0.941 | [8] 0.949 | [9] 0.944 | [10] 0.926 | [13] 0.918 | [14] 0.923 | [18] 0.922 | [19] 0.932 | [20] 0.922 | [22] 0.941 | [24] 0.605 | [28] 0.631 | [30] 0.926 | [32] 0.927 | [34] 0.944 | [39] 0.735 | [40] 0.93 | [46] 0.938 | [48] 0.929 | [49] 0.938 | [51] 0.925 | [52] 0.655 | [53] 0.937 | [54] 0.94 | [56] 0.94 | [61] 0.921 | [65] 0.925 | [67] 0.937 | [68] 0.938 | [69] 0.941 | [70] 0.939 | [71] 0.925
